The values below come from ChEMBL document CHEMBL1961873, “Compounds: GSK PKIS; Assays: Nanosyn kinase panel” (2012).

In experiment [1] the test system is Tyrosine-protein kinase ABL1 (Homo sapiens), P00519 [T315I]. To be noted: at 1 µM.
Experiment [2] has as its system Tyrosine-protein kinase ABL1 (Homo sapiens), P00519 [Y253F]. To be noted: at 0.1 µM.
Experiment [3] has the same test system. To be noted: at 1 µM.
Experiment [4] addresses Tyrosine-protein kinase ABL1 (Homo sapiens) (UniProt P00519). To be noted: at 0.1 µM.
Experiment [5] has the same target. To be noted: at 1 µM.
The target of experiment [6] is ALK tyrosine kinase receptor (Homo sapiens) (UniProt Q9UM73). To be noted: at 0.1 µM.
For experiment [7] the target is unchanged. To be noted: at 1 µM.
The target of experiment [8] is Tyrosine-protein kinase ABL2 (Homo sapiens) (UniProt P42684). To be noted: at 0.1 µM.
Experiment [9] has the same target. To be noted: at 1 µM.
In experiment [10] the target is Tyrosine-protein kinase receptor UFO (Homo sapiens) (UniProt P30530). To be noted: at 0.1 µM.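 Further: values are mean percent inhibition of AXL from the GSK PKIS screen.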

What is called inhibition is the relative decrease from the control value, in per cent.

ALK tyrosine kinase receptor (Homo sapiens), sequence (Q9UM73 19-1620 limits assumed): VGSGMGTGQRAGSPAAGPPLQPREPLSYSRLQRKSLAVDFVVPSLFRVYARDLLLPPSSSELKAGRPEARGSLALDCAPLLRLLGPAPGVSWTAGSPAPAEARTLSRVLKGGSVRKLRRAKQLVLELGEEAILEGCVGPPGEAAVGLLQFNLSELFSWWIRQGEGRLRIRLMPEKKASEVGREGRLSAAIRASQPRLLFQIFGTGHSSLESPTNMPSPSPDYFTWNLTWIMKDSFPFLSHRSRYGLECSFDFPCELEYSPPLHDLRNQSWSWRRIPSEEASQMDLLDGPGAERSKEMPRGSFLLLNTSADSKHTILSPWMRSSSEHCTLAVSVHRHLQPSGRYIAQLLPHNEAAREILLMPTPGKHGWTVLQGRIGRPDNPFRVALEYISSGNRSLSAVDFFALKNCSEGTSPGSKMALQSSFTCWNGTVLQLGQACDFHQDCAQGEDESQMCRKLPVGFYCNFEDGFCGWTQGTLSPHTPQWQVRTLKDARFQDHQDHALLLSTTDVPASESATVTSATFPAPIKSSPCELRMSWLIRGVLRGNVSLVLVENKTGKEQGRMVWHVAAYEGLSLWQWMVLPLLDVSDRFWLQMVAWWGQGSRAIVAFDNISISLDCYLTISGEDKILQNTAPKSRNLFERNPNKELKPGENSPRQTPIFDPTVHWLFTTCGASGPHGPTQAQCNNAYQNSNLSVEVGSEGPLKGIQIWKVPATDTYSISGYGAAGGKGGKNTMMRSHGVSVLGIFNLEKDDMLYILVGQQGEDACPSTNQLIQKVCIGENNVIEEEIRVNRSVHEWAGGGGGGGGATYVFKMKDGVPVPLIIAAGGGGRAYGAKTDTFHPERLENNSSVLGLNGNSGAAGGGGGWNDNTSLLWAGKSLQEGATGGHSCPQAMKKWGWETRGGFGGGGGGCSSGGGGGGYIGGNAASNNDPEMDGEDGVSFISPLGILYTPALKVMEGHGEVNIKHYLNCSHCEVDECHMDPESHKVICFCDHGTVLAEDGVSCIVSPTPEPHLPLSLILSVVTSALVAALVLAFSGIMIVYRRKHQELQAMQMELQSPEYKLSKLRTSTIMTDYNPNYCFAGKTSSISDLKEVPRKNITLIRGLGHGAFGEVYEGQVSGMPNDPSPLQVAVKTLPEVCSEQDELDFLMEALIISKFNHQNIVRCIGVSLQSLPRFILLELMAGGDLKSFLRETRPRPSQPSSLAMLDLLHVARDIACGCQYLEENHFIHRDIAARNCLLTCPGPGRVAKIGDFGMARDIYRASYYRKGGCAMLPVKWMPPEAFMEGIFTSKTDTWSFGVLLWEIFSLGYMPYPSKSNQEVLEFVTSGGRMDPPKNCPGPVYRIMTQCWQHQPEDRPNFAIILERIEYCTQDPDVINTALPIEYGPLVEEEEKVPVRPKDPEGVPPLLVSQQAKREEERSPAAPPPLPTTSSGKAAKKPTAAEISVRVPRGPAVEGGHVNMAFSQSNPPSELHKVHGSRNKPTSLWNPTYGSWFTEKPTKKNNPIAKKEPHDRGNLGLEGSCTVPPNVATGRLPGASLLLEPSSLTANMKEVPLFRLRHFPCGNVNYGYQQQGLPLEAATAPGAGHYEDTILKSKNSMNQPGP
Tyrosine-protein kinase ABL2 (Homo sapiens), sequence (P42684 whole entry): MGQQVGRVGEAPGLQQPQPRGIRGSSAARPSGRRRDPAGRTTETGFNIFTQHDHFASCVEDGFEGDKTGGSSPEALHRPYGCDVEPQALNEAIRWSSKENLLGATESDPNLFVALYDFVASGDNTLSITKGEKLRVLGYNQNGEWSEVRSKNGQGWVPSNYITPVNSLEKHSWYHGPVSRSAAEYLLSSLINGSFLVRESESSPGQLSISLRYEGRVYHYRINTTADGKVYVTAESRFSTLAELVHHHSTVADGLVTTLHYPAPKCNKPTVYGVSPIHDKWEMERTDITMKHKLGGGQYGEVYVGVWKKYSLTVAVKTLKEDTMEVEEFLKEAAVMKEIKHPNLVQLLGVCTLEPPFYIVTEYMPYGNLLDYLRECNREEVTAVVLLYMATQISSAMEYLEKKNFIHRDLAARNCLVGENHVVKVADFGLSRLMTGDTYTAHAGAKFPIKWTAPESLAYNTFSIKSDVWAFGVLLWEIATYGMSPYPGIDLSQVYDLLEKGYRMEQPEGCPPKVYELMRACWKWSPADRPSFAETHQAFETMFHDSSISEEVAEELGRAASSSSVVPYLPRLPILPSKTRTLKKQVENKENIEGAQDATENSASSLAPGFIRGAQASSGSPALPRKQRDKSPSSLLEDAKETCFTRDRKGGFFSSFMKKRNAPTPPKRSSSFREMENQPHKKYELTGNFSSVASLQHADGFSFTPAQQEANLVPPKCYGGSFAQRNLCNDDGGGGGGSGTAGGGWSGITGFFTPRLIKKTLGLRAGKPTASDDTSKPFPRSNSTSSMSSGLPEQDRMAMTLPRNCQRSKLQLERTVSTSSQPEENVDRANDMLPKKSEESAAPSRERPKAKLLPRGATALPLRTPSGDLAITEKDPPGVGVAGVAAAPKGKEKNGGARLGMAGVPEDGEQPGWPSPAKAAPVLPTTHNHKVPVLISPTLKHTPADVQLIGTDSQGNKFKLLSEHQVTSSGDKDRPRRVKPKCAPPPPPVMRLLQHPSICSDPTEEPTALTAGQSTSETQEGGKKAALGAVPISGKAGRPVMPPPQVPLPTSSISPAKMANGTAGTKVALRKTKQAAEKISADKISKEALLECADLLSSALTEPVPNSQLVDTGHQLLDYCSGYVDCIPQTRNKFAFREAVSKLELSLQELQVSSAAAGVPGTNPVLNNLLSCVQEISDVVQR
Tyrosine-protein kinase receptor UFO (Homo sapiens), sequence (P30530 whole entry): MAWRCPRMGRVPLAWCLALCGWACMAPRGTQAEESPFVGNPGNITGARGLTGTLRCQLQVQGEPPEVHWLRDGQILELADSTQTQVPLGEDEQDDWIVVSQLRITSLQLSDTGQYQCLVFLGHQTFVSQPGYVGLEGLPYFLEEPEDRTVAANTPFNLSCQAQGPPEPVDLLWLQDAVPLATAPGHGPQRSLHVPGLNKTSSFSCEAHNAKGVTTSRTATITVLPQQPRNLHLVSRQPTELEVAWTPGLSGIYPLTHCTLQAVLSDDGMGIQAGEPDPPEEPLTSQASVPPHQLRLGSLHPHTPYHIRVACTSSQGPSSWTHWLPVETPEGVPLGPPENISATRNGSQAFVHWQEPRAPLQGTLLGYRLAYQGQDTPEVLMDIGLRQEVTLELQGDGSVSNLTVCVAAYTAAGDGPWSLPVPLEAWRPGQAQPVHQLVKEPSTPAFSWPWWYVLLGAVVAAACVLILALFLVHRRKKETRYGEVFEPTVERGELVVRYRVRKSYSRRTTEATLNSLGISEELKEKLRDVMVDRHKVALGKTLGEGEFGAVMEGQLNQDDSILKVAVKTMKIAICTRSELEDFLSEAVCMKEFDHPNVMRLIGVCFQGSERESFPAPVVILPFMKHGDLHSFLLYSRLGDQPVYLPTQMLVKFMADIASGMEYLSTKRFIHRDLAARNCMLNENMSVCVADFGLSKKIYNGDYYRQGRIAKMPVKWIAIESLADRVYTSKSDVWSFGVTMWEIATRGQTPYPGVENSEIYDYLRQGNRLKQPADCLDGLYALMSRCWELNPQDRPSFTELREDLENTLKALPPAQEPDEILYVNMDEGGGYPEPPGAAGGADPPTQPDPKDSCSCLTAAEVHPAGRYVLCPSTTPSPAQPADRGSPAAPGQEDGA

`COc1cc(/C=N/Nc2ncnc3c2cnn3C(C)C)ccc1O`: the inhibition was found to be 47.8% in [1]; 37% in experiment [2]; 82.2% in experiment [3]; 23.3% in experiment [4]; 73.7% in experiment [5]; 0.72% in [6]. In addition, the inhibition in experiment [7] was 4.12%; in experiment [8], 16.7%; in experiment [9], 68.5%; in experiment [10] it was -0.67%.

For the compound `CN1CCN(C(=O)c2ccc(NC(=O)Nc3ccc(N(C)c4ccnc(Nc5ccc(CS(C)(=O)=O)cc5)n4)cc3)cc2)CC1`, the inhibition in [1] was found to be 61.5%; in experiment [2], 8.21%; in experiment [3] it was 48.1%; in experiment [4] it was 9.79%; in experiment [5], 43.9%; in experiment [6], 1.71%. In addition, the inhibition was 10.3% in [7], 21.9% in experiment [8], 56.5% in experiment [9] and -3.75% in experiment [10].

In the case of `COc1cc2ncnc(Nc3ccc(C)c(O)c3)c2cc1OC`, the inhibition in experiment [1] turned out to be 68.2%; in experiment [2] it was 53.7%; in [3], 89.5%; in experiment [4], 36.1%; in [5] it was 78.5%; in experiment [6], 4.66%. Further, the inhibition in experiment [7] was 13.8%; in experiment [8], 15.8%; in [9] it was 65.2%; in [10] it was -6.97%.

As to `Nc1ccc(C#Cc2cncnc2Nc2ccc(OCc3cccc(F)c3)c(Cl)c2)cc1`, the inhibition was 1.84% in experiment [1]; 1.89% in experiment [2]; 2.12% in experiment [3]; 3.72% in experiment [4]; 4% in experiment [5]; 3.7% in experiment [6]. Moreover, the inhibition in experiment [7] is 3.34%; in experiment [8], 3.43%; in experiment [9], 4.12%; in experiment [10], -4.2%.

Take `NS(=O)(=O)c1ccc(-c2cc3ccncc3cc2OCc2ccccc2)cc1`: the inhibition in [1] turned out to be 3.49%; in experiment [2], 5.3%; in experiment [3] it was 3.98%; in experiment [4], 3.52%; in experiment [5] it was 7.38%; in experiment [6], 4.77%. The inhibition in [7] is 15.5%; in experiment [8] it was 3.51%; in [9], 6.27%; in [10], -5.69%.

As to `CN(C)c1cc2c(Nc3ccc4c(cnn4Cc4ccccc4)c3)ncnc2cn1`, the inhibition is -1.27% in experiment [1]; 1.19% in experiment [2]; 3.05% in experiment [3]; 2.46% in experiment [4]; 5.43% in experiment [5]; 2.86% in [6]. Further, the inhibition in [7] is 4.13%; in experiment [8] it was 1.06%; in experiment [9] it was 8.48%; in experiment [10] it was -6.03%.

Turning to `NC(=O)c1sc(-n2cnc3ccccc32)cc1OCc1ccccc1Br`, the inhibition is 4.17% in [1]; 2.98% in experiment [2]; 5.62% in [3]; 4.27% in [4]; 9.67% in [5]; 4.26% in experiment [6]. Moreover, the inhibition was 6.94% in experiment [7], 4.44% in experiment [8], 7.23% in experiment [9] and -6.14% in [10].

With `O=C(Nc1ccc(Oc2ccc3[nH]c(NC(=O)c4ccco4)nc3c2)cc1)Nc1cc(C(F)(F)F)ccc1F`, the inhibition in experiment [1] is 94.4%; in [2], 38%; in experiment [3] it was 84%; in [4], 27.9%; in experiment [5], 72.2%; in [6] it was -1.81%. Further, the inhibition in experiment [7] was determined as 7.58%; in experiment [8] it was 35.6%; in experiment [9], 66.4%; in experiment [10], 16.1%.

As for `CS(=O)(=O)CCNCc1nc(-c2ccc3ncnc(Nc4ccc(OCc5cccc(C(F)(F)F)c5)cc4)c3c2)cs1`, the inhibition in experiment [1] is 1.2%; in experiment [2], 1.32%; in experiment [3], 0.85%; in experiment [4], 3.97%; in experiment [5], 6.56%; in experiment [6], 2.68%. In addition, the inhibition was 6.49% in experiment [7], 1.49% in experiment [8], 4.56% in experiment [9] and -5.39% in experiment [10].

For `NS(=O)(=O)c1cccc(-c2cc3ccncc3cc2OCc2ccccc2)c1`, the inhibition in experiment [1] was determined as 2.66%; in experiment [2] it was 2.88%; in experiment [3], 5.09%; in [4], 4.3%; in [5] it was 12.2%; in experiment [6], 2.82%. Also, the inhibition in [7] is 7.12%; in experiment [8], 4.36%; in [9], 15.2%; in [10], -7.61%.

Consider `C[C@@H](Oc1cc(-n2cnc3ccc(OC[C@@H](O)CO)cc32)sc1C(N)=O)c1ccccc1Cl`, for which the inhibition in experiment [1] was 12.4%; in [2], -0.46%; in experiment [3], 10.3%; in experiment [4], -0.45%; in [5] it was 11.7%; in experiment [6], -0.7%. Also, the inhibition in experiment [7] was determined as 4.65%; in experiment [8], 0.97%; in experiment [9], 7.64%; in experiment [10] it was 2.21%.

On to `CN(C)C(=O)O[C@H]1CN[C@H](C#Cc2cc3ncnc(Nc4ccc(OCc5cccc(F)c5)c(Cl)c4)c3s2)C1`, for which the inhibition was 1.25% in experiment [1]; 4.89% in experiment [2]; 4.19% in experiment [3]; 3.76% in experiment [4]; 8.35% in experiment [5]; 2.82% in experiment [6]. In addition, the inhibition is 5.03% in experiment [7], 3.49% in experiment [8], 6.24% in [9] and -3.4% in experiment [10].

Consider `CS(=O)(=O)Nc1cccc(-c2ccc3c(NC(=O)C4CC4)n[nH]c3c2)c1`, for which the inhibition in experiment [1] came out at 30.6%; in experiment [2] it was 1.55%; in [3] it was 11.8%; in experiment [4], 1.81%; in [5], 17.9%; in experiment [6], 0.61%. Also, the inhibition in [7] came out at 1.09%; in experiment [8] it was 2.46%; in experiment [9], 3.55%; in [10], 0.1%.

With `COc1cccc(-n2ncc3c(N/N=C/c4ccc(C)cc4)ncnc32)c1`, the inhibition in [1] is 23.2%; in experiment [2], 31.8%; in experiment [3], 76.1%; in [4], 13%; in experiment [5], 62.1%; in experiment [6], 12.4%. Moreover, the inhibition is 22.3% in experiment [7], 64.2% in experiment [8], 40.5% in [9] and -3.91% in [10].

As for `O=S(=O)(CCOCc1ccc(-c2ccc3ncnc(Nc4ccc(OCc5cccc(F)c5)c(Cl)c4)c3c2)o1)c1ccccc1`, the inhibition came to 0.23% in experiment [1]; 1.1% in [2]; 1.05% in [3]; 2.88% in experiment [4]; 5.13% in [5]; 0.65% in experiment [6]. In addition, the inhibition in experiment [7] is 3.74%; in experiment [8], 2.62%; in [9], 6.65%; in experiment [10] it was -0.96%.

As to `COC(=O)c1cncc(/C=C/c2c(C)cc(O)cc2C)c1`, the inhibition in experiment [1] was 5.95%; in experiment [2] it was 13.9%; in experiment [3], 60.9%; in [4], 11%; in [5] it was 62.9%; in experiment [6] it was 2.92%. Also, the inhibition in [7] was 4.4%; in experiment [8] it was 12.5%; in experiment [9] it was 57.4%; in experiment [10], -3.94%.

`CC(C)c1ccc2c(c1)NC(=O)/C2=N/Nc1ccc(S(N)(=O)=O)cc1`: the inhibition in experiment [1] was 6.52%; in [2], 4.59%; in [3], 28.8%; in [4] it was 6.22%; in [5], 32.8%; in experiment [6] it was -0.35%. Also, the inhibition was 2.81% in [7], 3.65% in experiment [8], 25.7% in [9] and -0.26% in experiment [10].

`Cc1cc(-c2ccccn2)cc(C)c1/C=C/c1cncc(-c2nn[nH]n2)c1`: the inhibition amounted to 1.41% in [1]; 0.95% in experiment [2]; 5.04% in experiment [3]; 7.78% in experiment [4]; 13% in experiment [5]; 3.44% in experiment [6]. Besides, the inhibition in experiment [7] was 5.05%; in experiment [8], 5.89%; in experiment [9] it was 20.2%; in experiment [10] it was -5.03%.

Consider `COC(=O)Nc1nc2cc(Oc3ccc(NC(=O)Nc4cccc(Br)c4)cc3)ccc2[nH]1`, for which the inhibition worked out at 44.6% in experiment [1]; 7.87% in experiment [2]; 16.5% in experiment [3]; 6.66% in [4]; 19% in experiment [5]; 2.06% in experiment [6]. Further, the inhibition in [7] is 3.65%; in experiment [8], 16.1%; in experiment [9], 34.4%; in experiment [10], -0.21%.

As to `Cc1ccc2c(-c3ccnc(Nc4ccc5c(c4)OCCO5)n3)c(-c3ccc(C(F)(F)F)cc3)nn2n1`, the inhibition in experiment [1] was -0.15%; in experiment [2] it was 0.22%; in [3], 4.3%; in experiment [4] it was 2.59%; in experiment [5], 4.52%; in experiment [6], 2.45%. Moreover, the inhibition in [7] was 1.5%; in experiment [8] it was 2.56%; in experiment [9], 5%; in experiment [10] it was 0.41%.

With `CC(C)c1ccc(Nc2nccc(-c3cnn4ncccc34)n2)cc1`, the inhibition in experiment [1] turned out to be 10.6%; in [2], 4.68%; in experiment [3], 10%; in experiment [4], 3.33%; in [5] it was 13.3%; in [6], 4.56%. The inhibition is 23.7% in experiment [7], 4.44% in [8], 10.6% in experiment [9] and -4.19% in experiment [10].

As to `Cc1ccc(O)cc1Nc1ccnc2ccc(S(C)(=O)=O)cc12`, the inhibition was 18.4% in [1]; 94.9% in experiment [2]; 96.8% in [3]; 81.3% in experiment [4]; 85.5% in experiment [5]; 2.56% in experiment [6]. For the same compound, the inhibition was 8.35% in [7], 80.8% in [8] and -7.59% in experiment [10].

On to `CCOc1nccc2c1nc(-c1nonc1N)n2CC`, for which the inhibition in experiment [1] was found to be 6.12%; in [2], 1.56%; in [3], 6.81%; in [4], 4.96%; in experiment [5], 14.6%; in experiment [6] it was 2.69%. The inhibition in experiment [7] stood at 5.24%; in experiment [8] it was 3.48%; in [9], 11.2%; in [10] it was 0.71%.

As for `Nc1nccc(C#Cc2cncnc2Nc2ccc(OCc3cccc(F)c3)c(Cl)c2)n1`, the inhibition in experiment [1] stood at 2.7%; in experiment [2] it was 3.75%; in experiment [3], 2.69%; in experiment [4], 4.16%; in [5], 9.58%; in [6] it was 3.59%. Besides, the inhibition in [7] is 6.28%; in experiment [8], 3.79%; in experiment [9], 3.33%; in experiment [10], -7.36%.

For `Oc1cccc(-c2nc(-c3ccccc3)[nH]c2-c2ccncc2)c1`, the inhibition in [1] is 8.47%; in experiment [2], 11.9%; in [3] it was 44.9%; in experiment [4], 8.48%; in experiment [5] it was 43.3%; in experiment [6], 3.1%. Besides, the inhibition in experiment [7] is 4.75%; in experiment [8], 13.2%; in [9] it was 50.8%; in experiment [10] it was -4.03%.

For `[O-][S+]1CCN(Cc2ccc(-c3ccc4ncnc(Nc5ccc(OCc6ccccc6)c(Cl)c5)c4c3)o2)CC1`, the inhibition in [1] was 1.03%; in [2], 0.95%; in experiment [3], 2.06%; in experiment [4], 2.3%; in [5], 4.26%; in experiment [6] it was 2.04%. The inhibition in [7] is 8.58%; in experiment [8] it was 1.82%; in experiment [9] it was 3.39%; in [10], -2.39%.

On to `ON=C1CCc2cc(-c3nc(C4CCNCC4)[nH]c3-c3ccncc3)ccc21`, for which the inhibition in [1] stood at 1.59%; in experiment [2] it was 0.98%; in experiment [3], 1.65%; in experiment [4], 1.37%; in experiment [5], 4.12%; in [6], 2.45%. Moreover, the inhibition in [7] is 4.92%; in experiment [8], 2.12%; in experiment [9] it was 6.46%; in experiment [10], -1.8%.
